PfHsp40 rescue: compounds rescuing yeast from Plasmodium falciparum HSP40 toxicity | S. cerevisiae expressing PfHsp40, growth rescue, ATP luminescence | growth rescue, % at 12.5 µM | actives 0.68% (n = 340,000) | AID 504582; in the data active = growth rescue above about 28%, passing the limit was not always enough;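 note: yeast W303a lacking pdr1 and pdr3 grown in galactose medium; growth measured after three days at 30 °C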
PrP 5UTR inh: suppresses PrP 5' UTR mRNA reporter expression; cell-based PrP 5' UTR mRNA reporter, plate reader; inhibition, % (no concentration beside the values); actives 0.35% (n = 340,000); in the data active = inhibition above about 52%
Yp Topo-I inh: blocks Yersinia pestis topoisomerase I activity. Y. pestis Topo-I cleavage product accumulation, plate reader. activity, % at 10 µM. actives 0.064% (n = 360,000). AID 504884; in the data active = activity above about 50%, passing the limit was not always enough
RN4220 kill: kills Staphylococcus aureus RN4220. AID 1259311. actives 0.33% (n = 330,000). S. aureus RN4220 growth, OD600, 16 h. inhibition, % (test concentration not listed); in the data active = inhibition above about 85%
BJeLR viability: kills HRASV12-expressing BJeLR cells; AID 1554; actives 0.17% (n = 300,000); BJeLR (HRASV12) viability, CellTiter-Glo ATP luminescence, 48 h; inhibition, % (test concentration not listed); in the data active = inhibition above about 50%
ugtP null kill: kills S. aureus RN4220 lacking UgtP; S. aureus RN4220 ugtP deletion, OD600 growth, 16 h; growth inhibition, % (concentration not given with the values); actives 0.54% (n = 330,000); in the data active = growth inhibition above about 68%
Hits are given with their value; - = inactive; ? = inconclusive; . = not tested or not shown. In the library only some 1.4% were active in any assay of this set; here they are far more common.

SMILES	PfHsp40 rescue	PrP 5UTR inh	Yp Topo-I inh	RN4220 kill	BJeLR viability	ugtP null kill
O=Cc1ccc(-c2ccc(F)cc2)o1	-	-	-	-	-	-
Cc1cc(C(=O)Nc2cnc3ccccc3c2)ccc1[N+](=O)[O-]	-	-	-	-	-	-
CC(NC(=O)c1coc(=O)c(Br)c1)c1ccccc1 (stereo not drawn)	.	.	.	-	.	-
C#CCOCCOCCOCCNc1nc(N2CCN(C(=O)CCCCCCCCCCNC(=O)[C@@H](CCSC)n3cc(CCO)nn3)CC2)nc(N2CCN(C(=O)CCCCCCCCCCNC(=O)[C@H](CO)n3cc(CCCCCN)nn3)CC2)n1	84.5	-	-	.	.	.
N#CC(=NNc1cccc(C(F)(F)F)c1)C(=O)c1ccsc1	.	.	.	100.4	.	97.4
Cc1cccc(NS(=O)(=O)c2ccc(-c3cnc(C4CC4)o3)cc2)c1C	367	79	-	-	53	-
C=C(C)C(=O)Nc1cccc(C2=NOC3(C2)CC(C(N)=O)N(C(=O)C=CCC)C3)c1 (stereo not drawn)	.	.	.	-	.	-
COc1ccc(C2CC(=O)C=C(c3ccc(C)c(F)c3)C2)cc1 (stereo not drawn)	.	.	.	-	.	-
NC(=O)CC1NC(=O)CNC(=O)c2cc([N+](=O)[O-])cc(I)c2NCCC(C(N)=O)NC1=O (stereo not drawn)	.	.	.	-	.	-
CCc1ccc(C2CC=C(C(=O)O)C(c3ccc(F)cc3)N2S(=O)(=O)c2ccc(C)cc2)cc1 (stereo not drawn)	.	.	.	-	.	-
Oc1ccc(NC(=S)N=Nc2c(O)[nH]c3ccc(Br)cc23)cc1	-	-	-	-	-	-
Fc1cccc(CCN2C(=S)NC[C@@H]2CC2CCCCC2)c1	122	-	52	.	-	.
Cc1cccc(C)c1NC(=O)C1CCCN1S(=O)(=O)c1ccc(-c2ccc(=O)[nH]n2)s1 (stereo not drawn)	-	-	-	98.0	-	99.2
Cc1cc(CNC(=O)COC(=O)c2ccc(Cl)c(N)c2)cc(C)c1O	105	-	-	-	-	-
CC(C)CC(CO)Nc1nc(Nc2cccc(Cl)c2)c2ncn(C(C)C)c2n1 (stereo not drawn)	.	.	.	-	.	-
CCCC(O)=C1C(=O)CCCC1=NCCCCCC(=O)O	.	.	.	-	.	-
N#Cc1c(=O)c2nc(NCCCO)ncc2n2c(=O)c3ccccc3[nH]c12	83	-	-	-	-	-
CN(CC(Cc1cccc2ccccc12)N(CC(Cc1ccccc1)N(CCc1ccccc1)N=O)N=O)N=O (stereo not drawn)	.	.	.	-	.	-
CC1CC(=O)c2c(cc3c(-c4c(O)cc(O)c5c(O)c6c(cc45)OC(C)CC6=O)c(O)cc(O)c3c2O)O1 (stereo not drawn)	102	-	-	-	-	-
O=C(N/N=C/c1c(O)n(Cc2ccccc2)c(=O)[nH]c1=O)c1ccccc1O	96.6	-	-	-	-	-
O=c1c2ccccc2nc(COc2ccccc2)n1/N=C/c1ccc(O)cc1O	52.3	-	-	.	-	.
O=S(=O)(c1ccccc1)N1CCN(c2ncnc3scc(-c4ccccc4)c23)CC1	-	-	-	96	-	98
COc1ccccc1NC(=O)CCSCCC(=O)Nc1ccccc1OC	45	-	-	-	-	-
O=C1N=c2ccccc2=C1c1c(O)[nH]c2c(C(F)(F)F)cccc12	-	-	-	96.1	-	98.0
O=C(Nc1nnc(-c2cccs2)o1)c1cccc(C(F)(F)F)c1	-	-	-	100	-	100
SMILES	PfHsp40 rescue	PrP 5UTR inh	Yp Topo-I inh	RN4220 kill	BJeLR viability	ugtP null kill
CCN1C(=O)CSC1=NC1C2CC3CC(C2)CC1C3 (stereo not drawn)	-	-	-	-	-	91.4
O=[N+]([O-])c1ccc(-[n+]2c(-c3ccccc3)cc(-c3ccccc3)cc2-c2ccccc2)cc1	-	-	-	-	-	-
COc1ccc(N2CCN(C(=O)c3ccc(CS(=O)Cc4ccc(Cl)cc4)o3)CC2)cc1 (stereo not drawn)	-	-	-	-	-	99
O=C1N=c2ccccc2=C1c1[nH]c(=S)[nH]c1O	-	-	-	-	-	-
CCOC(=O)c1c(NC(=O)CSc2nnc(Cc3ccccc3)o2)sc(C)c1C	-	-	-	-	-	98
COc1nc(SC)nc(Cl)c1Cc1ccc(OC(C)C)cc1	-	-	-	-	-	92.1
O=C(O)CCC(=NNc1ccc(S(=O)(=O)N2CCOCC2)cc1[N+](=O)[O-])c1cccs1	.	.	.	-	.	-
O=c1cnnc(N/N=C/c2ccccn2)[nH]1	?	-	-	.	63	.
CC(C)(C)OC(=O)NC(Cc1ccccc1)C(=O)N1CCC(C(=O)O)CC1 (stereo not drawn)	.	.	.	-	.	-
CC(C)(C)n1[nH]c2c3c(ccc2c1=O)C(=O)c1ccccc1C3=O	-	-	-	-	-	-
CON(C)C(=O)CC1CC(OC(=O)c2ccc([N+](=O)[O-])cc2)CN1C(=O)OC(C)(C)C (stereo not drawn)	.	.	.	-	.	-
C#CCOCCOCCOCCNc1nc(N2CCN(C(=O)C(CCC(=O)O)n3cc(C(N)Cc4ccc(O)cc4)nn3)CC2)nc(N2CCN(C(=O)C(CCCCN)n3cc(C(N)C(C)CC)nn3)CC2)n1 (stereo not drawn)	.	.	.	-	.	-
CC(=O)NCCc1nc2ccccc2n1Cc1ccccc1	-	-	-	-	-	-
CCC(C)C(NC(=O)Nc1ccc(S(N)(=O)=O)cc1)C(=O)O (stereo not drawn)	.	.	.	-	.	-
CC(C)CC(CC#N)N1CCN(CCc2ccccc2)CCC1=O (stereo not drawn)	.	.	.	-	.	-
O=S(=O)(O)c1cccc2c(N=Nc3ccc(O)c4ncccc34)cccc12	94	-	-	-	-	-
Cc1cc(C)nc(SCc2cc(=O)c(OC(=O)c3cccc([N+](=O)[O-])c3)co2)n1	-	-	-	.	-	.
CC(C)N1CCN(c2ccc(OCC3CO[C@](Cn4cncn4)(c4ccc(Cl)cc4Cl)O3)cc2)CC1 (stereo partly drawn)	.	.	.	-	.	-
C#CCOCCOCCOCCNc1nc(N2CCN(C(=O)C(CCCCN)n3cc(CCCC)nn3)CC2)nc(N2CCN(C(=O)C(C(C)C)n3cc(CCO)nn3)CC2)n1 (stereo not drawn)	.	.	.	-	.	-
O=C(Nc1cccc(O)c1)c1ccc2c(c1)C(=O)N(Cc1ccco1)C2=O	-	-	-	-	-	-
O=c1[nH]cc(O)c(=O)[nH]1	-	-	-	-	-	-
COc1cccc(CN2CCN(C(=O)CC(C)C)CC2)c1	35.9	-	-	-	-	-
CC(C)CC1NC(=O)C(Cc2ccc(O)cc2)NC(=O)c2cc([N+](=O)[O-])cc(I)c2NCCCC(C(N)=O)NC1=O (stereo not drawn)	.	.	.	-	.	-
COc1ccc(C(=O)N/N=C/C23CC[C@@H](O)CC2(O)CC[C@@H]2[C@@H]3CCC3(C)C(C4=CC(=O)OC4)CCC23O)cc1 (stereo partly drawn)	-	-	-	.	-	.

Compound activity as filed in PubChem BioAssay.
